# From PubChem BioAssay (EPA / NIEHS)
# Several values for one entry are separate records, joined by “and”; a condition that tells them apart may be missing. Identical values can stand only once. Activity calls are given as the source filed them. The calls were made as follows: active = hit-call score of the fitted dose curve at least 0.9, where 1 is the maximum; inactive = score below 0.9.
# Assay: BSK_SAg_Proliferation: Cell Proliferation Assessment in the BioMAP Diversity Plus: SAg Assay (AID 2283095)
# Settings: primary human HUVEC with PBMC
# Experimental: BSK_SAg is a cell-based, multiplexed-readout assay that uses umbilical vein endothelium and peripheral blood mononuclear cells, a human vascular primary cell co-culture, with measurements taken at 24 hours after chemical dosing in a 96-well plate.BSK_SAg_Proliferation is an assay component in the BSK_SAg assay. It measures protein content, a form of viability reporter, as detected with absorbance signals by Sulforhodamine staining technology. Data from the assay component BSK_SAg_Proliferation was analyzed into 1 assay endpoint. This assay endpoint, BSK_SAg_Proliferation, was analyzed with bidirectional fitting relative to DMSO as the negative control and baseline of activity. Using a type of viability reporter, measures of total protein for gain or loss-of-signal activity can be used to understand the viability at the cellular-level. Furthermore, this assay endpoint can be referred to as a secondary readout, because this assay has produced multiple assay endpoints where this one serves a viability function. To generalize the intended target to other relatable targets, this assay endpoint is annotated to the cell cycle intended target family, where the subfamily is proliferation.
# The levels of cell surface (or secreted, indicated by the prefix "s") biomarker endpoints were measured by ELISA. Overt cytotoxicity to cells in confluent adherent cultures (all systems other than the BT system) was assessed by measuring total protein levels using sulforhodamine B (SRB) staining in parallel cultures at the time of biomarker measurements, indicated as SRB endpoints. For proliferation assays for adherent cell types, individual cell types are cultured at sub-confluence and relative cell numbers quantified by SRB staining at time points optimized for each system (48 h: 3C and CASM3C systems; 72 h: BT and HDF3CGF systems; 96 h: SAg system). SRB was performed by staining cells with 0.1% SRB after fixation with 10% TCA and reading wells at 560 nm.Viability and proliferation of PBMC (T cells) was quantified by Alamar Blue reduction for the SAg and BT systems. For PBMC viability (referred to as PBMC Cytotoxicity within the assay endpoint names), cells were plated (75,000/well in a 96-well plate) and then chemical samples added for 1 h before addition of activators, SEB and TSST-1 (20 ng/mL final concentration each). Cells were incubated for 90 h. Then, Alamar Blue (20 uL/well) (Invitrogen, Cat DAL1100) was added for 6 h, and the plates were read with a fluorescence microplate reader at 546/580 nm (excitation/emission). For PBMC proliferation, cells were plated and activated as above but incubated for only 16 h prior to addition of Alamar Blue. Plates were read after 6 h.
Structure (SMILES),outcome,AC50
O=S(=O)(O)C(F)(F)C(F)(F)OC(F)(F)C(F)(F)F,inactive,–
O=C(c1ccc(OCCN2CCCCC2)cc1)c1c(-c2ccc(O)cc2)sc2cc(O)ccc12,–,14.6 µM (active)
c1ccc2c(c1)-c1ccc3ccc4cccc5cc-2c1c3c45,inactive,–
O=C(O)C(F)(F)C(F)(F)C(F)(F)C(F)(F)C(F)(F)C(F)(F)C(F)(F)C(F)F,inactive,–
c1ccc(Sc2ccccc2)cc1,–,34 µM (active)
CC(C)(C)c1cccc(O)c1,inactive,–
CC1=CC(C)C(C=O)C(C)C1 (stereo not given) (tested in a mixture with another compound),inactive,–
OCC(F)(OC(F)(F)C(F)(OC(F)(F)C(F)(F)C(F)(F)F)C(F)(F)F)C(F)(F)F (stereo not given),–,2.09 µM (active) and 2.02 µM (active)
CC(C)CCCC(C)(C)O,inactive,–
CCCCCCCCCC(=O)OCC,–,33.5 µM (active)
CCOC(=O)C=Cc1ccccc1,inactive,–
CCCO[Si](OCCC)(OCCC)OCCC,inactive,–
C=C(C)C(N)=O,inactive,–
CC(=O)CCC=C(C)CCC=C(C)C,–,20 µM (active)
CC(C)(CO)CO,inactive,–
CC(=O)c1ccc(C)cc1,inactive,–
C#C[C@]1(O)CC[C@H]2[C@@H]3CCc4cc(O)ccc4[C@H]3CC[C@@]21C,–,5.51 µM (active)
CC(=O)OC(C)(C)C1CC=C(C)CC1 (stereo not given),inactive,–
C[C@]12CC[C@@H]3c4ccc(O)cc4CC[C@H]3[C@@H]1CC[C@@H]2O,–,13.5 µM (active)
CC=CC(=O)C1=C(C)C=CCC1(C)C,inactive,–

Structure (SMILES),outcome,AC50
CCCCOCCOCCO,inactive,–
CC(=O)OCC=C(C)CCC=C(C)CCC=C(C)C,inactive,–
OCCN1CCOCC1,inactive,–
NC(=O)c1c(Cl)cccc1Cl,inactive,–
O=S1(=O)CC(Cl)(Cl)C(Cl)(Cl)C1,–,0.0797 µM (active)
CCCCN(CCO)CCO,inactive,–
CCOC(=O)CCCCCCCCC(=O)OCC,inactive,–
CCC(=O)OCC=Cc1ccccc1,inactive,–
CCCCCCCCCCCCS,–,20 µM (active)
CC1(C)[C@H](C=C(Cl)Cl)[C@H]1C(=O)OCc1cccc(Oc2ccccc2)c1,inactive,–
O=C(O)C(F)(F)OC(F)(F)C(F)(F)OC(F)(F)C(F)(F)C(F)(F)C(F)(F)F,inactive,–
c1ccc(OCCOc2ccccc2)cc1,inactive,–
COC(=O)c1ccc(C(=O)OC)cc1,inactive,–
CC/C(=C(\c1ccccc1)c1ccc(OCCN(C)C)cc1)c1ccccc1,–,4.55 µM (active) and 5.13 µM (active)
COc1ccccc1NC(=O)CC(C)=O,inactive,–
O=C1OC2(c3ccc(O)cc3Oc3cc(O)ccc32)c2ccccc21,–,1.02 µM (active)
C=C1CC/C=C(\C)CC[C@@H]2[C@@H]1CC2(C)C,–,22.8 µM (active)
Nc1ccc(N)c([N+](=O)[O-])c1,inactive,–
C=C(C)C(=O)OCCC(F)(F)C(F)(F)C(F)(F)C(F)(F)C(F)(F)C(F)(F)C(F)(F)C(F)(F)F,inactive,–
C=C(F)C(=O)OC(C(F)(F)F)C(F)(F)F,inactive,–
